Calls of active or inactive are those of the source. Rule for the calls: active = hit-call score of the fitted dose curve at least 0.9, where 1 is the maximum; inactive = score below 0.9.
These compounds were tested on CD69, CD69 (gene 969) (assay: BSK_SAg_CD69: BioMAP Diversity Plus: SAg Assay for CD69 Biomarker Activity (AID 2283089;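 for AC50: cell surface CD69 protein quantified by ELISA with fluorescence detection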)). Settings: primary human HUVEC with PBMC; actives raise or lower the signal.
Summary of the method: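 ELISA, fluorescence read-out: CD69 on human umbilical vein endothelial cell + PBMC co-culture, 24 h post-dosing. Gain or loss of signal fitted bidirectionally against DMSO baseline.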
For `On1ccccc1=S`, the AC50 was 12.2 µM (active). In the case of `Cn1c(=O)c2c(ncn2C)n(C)c1=O`, the outcome is reported as “inactive”. With `CC(=O)c1ccc2c(c1)[C@H](NC(=O)c1ccc(F)cc1)[C@@H](O)C(C)(C)O2` the outcome was “inactive”. With `O=c1[nH]c2ccc(S(=O)CCN3CCC(Cc4ccc(F)cc4)CC3)cc2o1` (stereo not given) the outcome was “inactive”. For `C1=CCCC=CCCC=CCC1`, the outcome was “inactive”. In the case of `CC/C(=C\C(=N/O)C(N)=O)C(C)[N+](=O)[O-]` (stereo not given), the outcome is reported as “inactive”. For `CC(O)CN(CCN(CC(C)O)CC(C)O)CC(C)O` (stereo not given), the outcome was “inactive”. With `C[C@](N)(Cc1ccc(O)c(O)c1)C(=O)O` the outcome was “inactive”. For `CC[C@H]1OC(=O)[C@H](C)[C@@H](O[C@H]2C[C@@](C)(OC)[C@@H](O)[C@H](C)O2)[C@H](C)[C@@H](O[C@@H]2O[C@H](C)C[C@H](N(C)C)[C@H]2O)[C@](C)(O)C[C@@H](C)C(=O)[C@H](C)[C@@H](O)[C@]1(C)O`, the outcome was “inactive”. For `CCn1nc(Cc2ccccc2)cc1C1CCN(C[C@H]2C[C@H](N(C)[C@@H](C(=O)O)C(C)C)C[C@@H]2c2cccc(F)c2)CC1`, the outcome was “inactive”. For `O=P(OC(CCl)CCl)(OC(CCl)CCl)OC(CCl)CCl`, the outcome was “inactive”. In the case of `O=C(O)c1cc(N=Nc2ccc(S(=O)(=O)Nc3ccccn3)cc2)ccc1O`, the outcome is reported as “inactive”. For `Oc1ccc2c(c1)-c1ccccc1C2`, the outcome was “inactive”. With `CCCCCCCCCCCCc1ccccc1` the outcome was “inactive”. `CCCC(=O)OCC` was tested, and the outcome was “inactive”. `COc1ccc(-n2nc(C(F)F)cc2-c2ccc(S(C)=O)cc2)cc1` (stereo not given) was tested, and the AC50 was 2.28 µM (active). With `CC(C)(O)c1coc(S(=O)(=O)NC(=O)Nc2c3c(cc4c2CCC4)CCC3)c1` the outcome was “inactive”. With `CCCCC(CC)COC(=O)CCCCCCCCC(=O)OCC(CC)CCCC` (stereo not given) the outcome was “inactive”.

Each compound was assayed on Monocyte Chemoattractant Protein-1 (MCP1), CCL2 (gene 6347) (assay: BSK_SAg_MCP1: BioMAP Diversity Plus: SAg Assay for Monocyte Chemoattractant Protein-1 (MCP1) Biomarker Activity (AID 2283090)). Settings: primary human HUVEC with PBMC; actives raise or lower the signal.
Summary of the method: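 Values derive from bidirectional fitting of ELISA-measured MCP1 against DMSO controls. Readings were taken 24 h after dosing human vascular endothelial cells co-cultured with peripheral blood mononuclear cells under superantigen stimulation.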
`On1ccccc1=S` was tested, and the AC50 was 13 µM (active). `Cn1c(=O)c2c(ncn2C)n(C)c1=O` was tested, and the outcome was “inactive”. In the case of `CC(=O)c1ccc2c(c1)[C@H](NC(=O)c1ccc(F)cc1)[C@@H](O)C(C)(C)O2`, the outcome is reported as “inactive”. With `COCCOCCOCCOC` the outcome was “inactive”. `O=c1[nH]c2ccc(S(=O)CCN3CCC(Cc4ccc(F)cc4)CC3)cc2o1` (stereo not given) was tested, and the outcome was “inactive”. With `CCCN(C1CCN(C(=O)C2CCNCC2)CC1)[C@@H]1CCc2ccc(OC)cc2C1` the outcome was “inactive”. In the case of `C1=CCCC=CCCC=CCC1`, the outcome is reported as “inactive”. With `CC(C)CC(C)(O)C#CC(C)(O)CC(C)C` (stereo not given) the outcome was “inactive”. `O=C1CCC(N2C(=O)c3ccccc3C2=O)C(=O)N1` (stereo not given) was tested, and the outcome was “inactive”. With `CC/C(=C\C(=N/O)C(N)=O)C(C)[N+](=O)[O-]` (stereo not given) the outcome was “inactive”. In the case of `CC(O)CN(CCN(CC(C)O)CC(C)O)CC(C)O` (stereo not given), the outcome is reported as “inactive”. `C[C@](N)(Cc1ccc(O)c(O)c1)C(=O)O` was tested, and the outcome was “inactive”. `CCOC(=O)c1ccc(C2CCC(NC[C@H](O)COc3ccc(O)c(NS(C)(=O)=O)c3)CC2)cc1` (stereo not given in full) was tested, and the AC50 was 11.6 µM (active). For `CC[C@H]1OC(=O)[C@H](C)[C@@H](O[C@H]2C[C@@](C)(OC)[C@@H](O)[C@H](C)O2)[C@H](C)[C@@H](O[C@@H]2O[C@H](C)C[C@H](N(C)C)[C@H]2O)[C@](C)(O)C[C@@H](C)C(=O)[C@H](C)[C@@H](O)[C@]1(C)O`, the outcome was “inactive”. With `CCn1nc(Cc2ccccc2)cc1C1CCN(C[C@H]2C[C@H](N(C)[C@@H](C(=O)O)C(C)C)C[C@@H]2c2cccc(F)c2)CC1` the outcome was “inactive”. With `O=P(OC(CCl)CCl)(OC(CCl)CCl)OC(CCl)CCl` the AC50 was 23.4 µM (active). For `O=C(O)c1cc(N=Nc2ccc(S(=O)(=O)Nc3ccccn3)cc2)ccc1O`, the outcome was “inactive”. For `Oc1ccc2c(c1)-c1ccccc1C2`, the outcome was “inactive”. `CCCCCCCCCCCCc1ccccc1` was tested, and the outcome was “inactive”. `CCCC(=O)OCC` was tested, and the outcome was “inactive”. With `CC[C@H](C)C(=O)O[C@H]1C[C@@H](C)C=C2C=C[C@H](C)[C@H](CC[C@@H]3C[C@@H](O)CC(=O)O3)[C@H]21` the AC50 was 33.7 µM (active). `NC(=O)NO` was tested, and the outcome was “inactive”. In the case of `COCCOc1cc2cc(C(=O)NC3CCN(C(C)C)CC3)n(CC(=O)Nc3ccc(Cl)cn3)c2cn1`, the outcome is reported as “inactive”. With `COc1ccc(-n2nc(C(F)F)cc2-c2ccc(S(C)=O)cc2)cc1` (stereo not given) the AC50 was 1.13 µM (active). For `CC(C)(O)c1coc(S(=O)(=O)NC(=O)Nc2c3c(cc4c2CCC4)CCC3)c1`, the outcome was “inactive”. In the case of `CCNc1ccccc1`, the outcome is reported as “inactive”. For `CC(C)CCCCCCOC(=O)c1ccc(C(=O)OCCCCCCC(C)C)c(C(=O)OCCCCCCC(C)C)c1`, the outcome was “inactive”. For `CCCCC(CC)COC(=O)CCCCCCCCC(=O)OCC(CC)CCCC` (stereo not given), the outcome was “inactive”. For `Cn1c(=O)cc(Oc2ccc(F)cc2F)c2cnc(NCC(C)(C)O)nc21`, the outcome was “inactive”.

Each compound was assayed on E-selectin (Homo sapiens) (UniProt P16581) (assay: BSK_SAg_Eselectin: BioMAP Diversity Plus: SAg Assay for Eselectin Biomarker Activity (AID 2283091)). Settings: primary human HUVEC with PBMC; actives raise or lower the signal.
E-selectin (Homo sapiens), sequence (P16581 whole entry, looked up): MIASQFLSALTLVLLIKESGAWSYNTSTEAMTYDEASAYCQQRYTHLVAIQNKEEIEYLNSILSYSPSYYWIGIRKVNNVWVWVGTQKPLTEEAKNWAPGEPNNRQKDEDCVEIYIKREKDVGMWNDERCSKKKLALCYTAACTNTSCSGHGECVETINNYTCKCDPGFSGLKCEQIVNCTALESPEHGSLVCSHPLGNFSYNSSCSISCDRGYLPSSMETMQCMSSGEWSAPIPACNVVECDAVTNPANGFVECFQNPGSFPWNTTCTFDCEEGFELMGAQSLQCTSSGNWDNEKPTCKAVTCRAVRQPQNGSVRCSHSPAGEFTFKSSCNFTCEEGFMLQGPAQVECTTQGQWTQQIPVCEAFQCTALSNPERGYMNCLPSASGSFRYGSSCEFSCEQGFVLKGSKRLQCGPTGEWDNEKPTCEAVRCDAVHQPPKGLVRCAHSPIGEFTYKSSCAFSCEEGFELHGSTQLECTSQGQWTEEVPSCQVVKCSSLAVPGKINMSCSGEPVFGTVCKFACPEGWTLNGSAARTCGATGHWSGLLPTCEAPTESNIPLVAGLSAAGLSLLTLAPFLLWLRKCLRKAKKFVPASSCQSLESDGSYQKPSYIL
Summary of the method: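 E-selectin ELISA readout at 24 h post-dosing in human umbilical vein endothelial cell/PBMC co-culture; gain or loss of signal fitted relative to DMSO baseline.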
For `On1ccccc1=S`, the AC50 was 8.16 µM (active). In the case of `Cn1c(=O)c2c(ncn2C)n(C)c1=O`, the outcome is reported as “inactive”. In the case of `CC(=O)c1ccc2c(c1)[C@H](NC(=O)c1ccc(F)cc1)[C@@H](O)C(C)(C)O2`, the outcome is reported as “inactive”. In the case of `COCCOCCOCCOC`, the outcome is reported as “inactive”. In the case of `O=c1[nH]c2ccc(S(=O)CCN3CCC(Cc4ccc(F)cc4)CC3)cc2o1` (stereo not given), the outcome is reported as “inactive”. `CCCN(C1CCN(C(=O)C2CCNCC2)CC1)[C@@H]1CCc2ccc(OC)cc2C1` was tested, and the outcome was “inactive”. With `C1=CCCC=CCCC=CCC1` the outcome was “inactive”. For `CC(C)CC(C)(O)C#CC(C)(O)CC(C)C` (stereo not given), the outcome was “inactive”. `O=C1CCC(N2C(=O)c3ccccc3C2=O)C(=O)N1` (stereo not given) was tested, and the outcome was “inactive”. With `CC/C(=C\C(=N/O)C(N)=O)C(C)[N+](=O)[O-]` (stereo not given) the outcome was “inactive”. In the case of `CC(O)CN(CCN(CC(C)O)CC(C)O)CC(C)O` (stereo not given), the outcome is reported as “inactive”. In the case of `C[C@](N)(Cc1ccc(O)c(O)c1)C(=O)O`, the outcome is reported as “inactive”. In the case of `CCOC(=O)c1ccc(C2CCC(NC[C@H](O)COc3ccc(O)c(NS(C)(=O)=O)c3)CC2)cc1` (stereo not given in full), the outcome is reported as “inactive”. For `CC[C@H]1OC(=O)[C@H](C)[C@@H](O[C@H]2C[C@@](C)(OC)[C@@H](O)[C@H](C)O2)[C@H](C)[C@@H](O[C@@H]2O[C@H](C)C[C@H](N(C)C)[C@H]2O)[C@](C)(O)C[C@@H](C)C(=O)[C@H](C)[C@@H](O)[C@]1(C)O`, the outcome was “inactive”. For `CCn1nc(Cc2ccccc2)cc1C1CCN(C[C@H]2C[C@H](N(C)[C@@H](C(=O)O)C(C)C)C[C@@H]2c2cccc(F)c2)CC1`, the outcome was “inactive”. In the case of `O=P(OC(CCl)CCl)(OC(CCl)CCl)OC(CCl)CCl`, the AC50 is reported as 20 µM (active). With `O=C(O)c1cc(N=Nc2ccc(S(=O)(=O)Nc3ccccn3)cc2)ccc1O` the outcome was “inactive”. For `Oc1ccc2c(c1)-c1ccccc1C2`, the outcome was “inactive”. `CCCCCCCCCCCCc1ccccc1` was tested, and the outcome was “inactive”. With `CCCC(=O)OCC` the outcome was “inactive”. With `NC(=O)NO` the outcome was “inactive”. In the case of `COCCOc1cc2cc(C(=O)NC3CCN(C(C)C)CC3)n(CC(=O)Nc3ccc(Cl)cn3)c2cn1`, the outcome is reported as “inactive”. With `COc1ccc(-n2nc(C(F)F)cc2-c2ccc(S(C)=O)cc2)cc1` (stereo not given) the AC50 was 1.21 µM (active). For `CC(C)(O)c1coc(S(=O)(=O)NC(=O)Nc2c3c(cc4c2CCC4)CCC3)c1`, the outcome was “inactive”. In the case of `CCNc1ccccc1`, the outcome is reported as “inactive”. In the case of `CC(C)CCCCCCOC(=O)c1ccc(C(=O)OCCCCCCC(C)C)c(C(=O)OCCCCCCC(C)C)c1`, the outcome is reported as “inactive”. `CCCCC(CC)COC(=O)CCCCCCCCC(=O)OCC(CC)CCCC` (stereo not given) was tested, and the outcome was “inactive”. `Cn1c(=O)cc(Oc2ccc(F)cc2F)c2cnc(NCC(C)(C)O)nc21` was tested, and the outcome was “inactive”.

— PubChem BioAssay (EPA / NIEHS)
